Pol eta inh-1: qHTS for Inhibitors of Polymerase Eta. Potency, µM (series often up to 114 µM), hits mostly inhibitors. actives 1.2% (n = 390,000). recombinant Pol eta, fluorescent DNA replication assay
Target sequence (Q9Y253 whole entry, looked up): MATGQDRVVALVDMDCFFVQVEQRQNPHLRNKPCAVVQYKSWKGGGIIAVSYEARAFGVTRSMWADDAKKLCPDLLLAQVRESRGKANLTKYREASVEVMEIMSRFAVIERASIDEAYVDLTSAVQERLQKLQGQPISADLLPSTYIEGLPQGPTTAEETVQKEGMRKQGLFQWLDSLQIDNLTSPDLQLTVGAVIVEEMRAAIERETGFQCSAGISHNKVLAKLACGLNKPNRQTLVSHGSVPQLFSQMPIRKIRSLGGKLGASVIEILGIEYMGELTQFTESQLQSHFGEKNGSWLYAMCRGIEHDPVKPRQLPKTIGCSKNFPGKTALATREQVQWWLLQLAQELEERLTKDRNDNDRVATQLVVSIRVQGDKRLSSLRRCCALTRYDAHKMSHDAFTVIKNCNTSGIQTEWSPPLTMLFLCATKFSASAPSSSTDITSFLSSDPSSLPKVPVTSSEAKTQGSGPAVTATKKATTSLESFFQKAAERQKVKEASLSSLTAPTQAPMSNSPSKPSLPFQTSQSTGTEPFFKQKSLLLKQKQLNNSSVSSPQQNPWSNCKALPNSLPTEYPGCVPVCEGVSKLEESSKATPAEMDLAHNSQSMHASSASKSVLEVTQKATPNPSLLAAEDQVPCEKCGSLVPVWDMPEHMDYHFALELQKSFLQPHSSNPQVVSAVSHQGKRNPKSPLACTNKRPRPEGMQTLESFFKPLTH
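Fluorescent replication assay: 50 nM final substrate added after a 15 min room-temperature compound preincubation with 10 nM enzyme. Signal taken at 0 min and again at 10 min.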
POLI inh: qHTS for Inhibitors of Polymerase Iota. Pol iota fluorescent replication assay, 10 min. actives 1% (n = 390,000). DNA polymerase iota (Homo sapiens), Q9UNA4. Potency, µM (series often up to 115 µM), actives largely listed as inhibitors. AID 588590, 2011
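Pol iota at 10 nM preincubated 15 min with compounds at room temperature; reaction started with fluorescent substrate, 50 nM final. Fluorescence read kinetically at 0 and 10 min; buffer-only wells as negative control.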
Pol kappa inh-1: qHTS for Inhibitors of Polymerase Kappa | DNA polymerase kappa (Homo sapiens), Q9UBT6 | purified Pol kappa, fluorescent DNA synthesis assay, 10 min | actives 0.53% (n = 400,000) | Potency, µM (highest dose often 107 µM), actives largely listed as inhibitors
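50 nM final substrate added after 15 min RT preincubation of 10 nM Pol kappa with compound; fluorescence read at 0 and 10 min.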
POLB inh: qHTS Assay for Inhibitors of DNA Polymerase Beta; AID 485314, 2010; P06746; actives 1.3% (n = 340,000); Pol beta primer extension/strand displacement, fluorescence kinetic; Potency, µM (highest dose often 114 µM), actives largely listed as inhibitors
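Preincubation: enzyme (10 nM) with compound, 15 min, RT. Reaction: substrate added to 50 nM final. Reads: 0 and 10 min. Analysis: normalized, Hill fit.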
TDP1 block: qHTS Assay for Inhibitors of Tyrosyl-DNA Phosphodiesterase (TDP1); actives 0.28% (n = 350,000); AID 485290, 2010; recombinant TDP1, AlphaScreen DNA substrate cleavage; Potency, µM (doses to about 130 µM), actives largely listed as inhibitors; note: nearly all actives have a fitted effect of over 40% in size
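Compounds were preincubated with Tdp1 (1 nM final) for 15 min at room temperature before substrate (15 nM final) started a 5 min reaction; beads (10 ug/ml final) were then added for 10 min before AlphaScreen detection.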
TbPGK inh: qHTS for inhibitors of Phosphogylcerate Kinase: Hit Validation Screen; shares compounds with Pol kappa inh-1; TbPGK coupled GAPDH assay, Kinase-Glo luminescence; Potency, µM (series often up to 57.5 µM), most hits filed as inhibitors; actives 79% (n = 500); note: nearly all actives have a fitted effect of over 65% in size
POLI cherry-pick: qHTS for Inhibitors of Polymerase Iota: Confirmatory Assay for Cherry-picked Compounds. shares compounds with Pol kappa inh-1. Pol iota primer extension, TAMRA/BHQ fluorescence. Potency, µM, usual class: inhibitors. actives 77% (n = 1,500)
Pol kappa inh-2: qHTS for Inhibitors of Polymerase Kappa: Confirmatory Assay for Cherry-picked Compounds | AID 720501, 2013 | Potency, µM, most hits filed as inhibitors | shares compounds with Pol eta inh-1 | actives 76% (n = 920) | purified Pol-kappa, fluorescent strand-displacement substrate
Pol eta inh-2: qHTS for Inhibitors of Polymerase Eta: Confirmatory Assay for Cherry-picked Compounds; actives 64% (n = 2,600); AID 720502, 2013; Potency, µM, usual class: inhibitors; Pol eta primer extension, TAMRA/BHQ fluorescence, 10 min; shares compounds with Pol eta inh-1
Numbers stand for hits; . = inactive; ? = inconclusive; / = no result shown; [ ] = remark or other dose. In the library only some 2.4% were active in any assay of this set; here they are far more common. Calls come from the whole dose curve; as a rule, active = well fitted curve in the direction sought with a large enough effect; inconclusive = small, poorly fitted or top-dose-only effect, or another doubt; inactive = no such curve, though single readings can be large; an effect the other way counts as inactive or inconclusive.

SMILES	Pol eta inh-1	POLI inh	Pol kappa inh-1	POLB inh	TDP1 block	POLI cherry-pick	Pol eta inh-2	others
CCN(C/C=C/C#CC(C)(C)C)Cc1cccc(OCc2cc(-c3ccsc3)cs2)c1	/	/	.	/	.	/	/
COc1cc(OC)c(OC)cc1/C=C1\Oc2cc(OCC(=O)N3Cc4ccccc4C[C@H]3C(=O)O)ccc2C1=O	22µM	?	79µM	?	/	27	21
COc1cc2c(NC3CCN(C)CC3)nc(N3CCCN(C)CC3)nc2cc1O	/	.	.	/	/	/	/
Cc1ccc(NC(=O)CN2C(=O)N/C(=C/c3cc(C)n(-c4ccc(C(=O)O)cc4)c3C)C2=O)cc1	22µM	35µM	?	50µM	/	42	27	Pol kappa inh-2=24
O=C(O)c1cccc(N2C(=O)c3cc([N+](=O)[O-])cc4cc([N+](=O)[O-])cc(c34)C2=O)c1	4µM	2.2µM	22µM	6.3µM	/	42	24	TbPGK inh=10µM;Pol kappa inh-2=15
CC(C)[N+](C)(C)CC(O)COc1cccc2ccccc12 (stereo not drawn)	/	/	.[19.4 µM]	/	.	/	/
CC(C)COc1ccc(-c2nn(-c3ccccc3)cc2/C=C2/SC(=S)N(CC(=O)O)C2=O)cc1	28.2µM	.	.	.	/	75.2	67.5
Cc1cccc(C)c1-n1cccc1/C=C1\SC(=S)N(c2cccc(C(=O)O)c2)C1=O	?	?	.	40µM	.	?	?	Pol kappa inh-2=60
CCN1CCC(N(Cc2ccc3c(c2)OCO3)C(=O)Nc2cc(Cl)ccc2C(=O)OC)CC1	.	.	.	.	.	/	/
CCOC(=O)c1[nH]c2c(c1C)C(=O)CC(c1ccco1)C2 (stereo not drawn)	20µM	?	56.2µM	28.2µM	?	67	60.1
Cc1cc(/C=C2/C(=O)NN(c3ccccc3)C2=O)c(C)n1-c1ccc(O)cc1	.	.	.	.	.	/	/
CC(=O)Nc1ccc(NC(=O)c2cc(S(=O)(=O)N3CCCCC3)ccc2C)cc1	.	?	.	/	.	/	/
O=C(NN1C(=O)/C(=C/C=C/c2ccco2)SC1=S)c1ccncc1	1.4µM	1.3µM	3.2µM	?	/	6.7	3.4	TbPGK inh=3.3µM;Pol kappa inh-2=3.8
COc1ccccc1N1CCN(C(=O)CCC(=O)N2CCN(c3ccccc3OC)CC2)CC1	.	?	.	.	/	/	/
COc1ccccc1Nc1ccc2c(O)cc(S(=O)(=O)O)cc2c1	2.24µM	1.12µM	0.891µM	/	/	18.9	15.1	TbPGK inh=8.19µM;Pol kappa inh-2=2.99
O=C(COC(=O)c1ccc([N+](=O)[O-])o1)NC1CCCCC1	?	79.4µM	.	/	.	?	?
CNC(=O)c1c[nH]n2c(=O)c(Cc3ccccc3F)c(C)nc12	.	.	.	?	.	/	/
O=C(O)c1cccc(-c2ccc(/C=c3/sc4nc5ccccc5n4c3=O)o2)c1	3.2µM	?	22µM	4µM	/	3.8	5.4
COC(=O)COc1ccc(Oc2nc(NC(C)(C)C)nc(N(C)C)n2)nn1	.	.	.	.	.	/	/
COc1ccc(-n2nc(C(=O)NCC(=O)Nc3ccccn3)c3ccccc3c2=O)cc1Cl	10µM	.	.	?	.	15	?
CCOc1ccc(CCNC(=O)C2CC=CCC2C(=O)OC(C)C)cc1OCC (stereo not drawn)	.	.	.	.	/	/	/
CCC(Sc1nnc(C)n2c1cc1occc12)C(=O)Nc1ccccc1OC (stereo not drawn)	.	.	.	.	.	/	/
COCCOC(=O)c1[nH]c2c(c1C)C(=O)CC(c1ccco1)C2 (stereo not drawn)	12.6µM	.	22.4µM	11.2µM	/	42.3	37.9
Cc1cccc(C)c1NC(=O)CN1C(=O)S/C(=C\c2cccn2-c2cccc(C(=O)O)c2)C1=O	22µM	?	.	.	/	38	76

Screening data from PubChem.
